Experimental data from PubChem BioAssay (Tox21).
Calls of active or inactive are those of the source. Calls come from the whole dose curve; as a rule, active = well fitted curve in the direction sought with a large enough effect in the repeat runs; inconclusive = weak or mixed curves; inactive = flat fitted curve, though single readings scatter.

Assay: qHTS assay to test for compound auto fluorescence at 460 nm (blue) in HEK293 cells (AID 720678)
Conditions: blue autofluorescence 405/460 nm; series mostly up to 91.3 µM
From the text: National Center for Advancing Translational Sciences [NCATS]
NIH Chemical Genomics Center [NCGC]
U.S. Environmental Protection Agency [EPA]
National Institutes of Environmental Health Sciences [NIEHS]
National Toxicology Program [NTP]
U.S. Food and Drug Administration [FDA]
Compound auto fluorescence often interferes with screening of the compound library against various biological targets and signaling pathways. Some of these compounds may have fluorophoric properties. Such properties may interfere with the assay outputs resulting in false positives and/or negatives. To decrease such complications and ensure the compound activities are relevant in terms of biological response, the Tox21 10K compound library was screened for auto fluorescence.
From the fluorophores used as reporter signals in our screening assays, the auto fluorescence equivalencies of compounds against three fluorophores have been evaluated: Triamterene, Fluorescein and Rose Bengal sodium for blue, green and red fluorescence, respectively. The fluorescence intensities were measured using Excitation/Emission wavelengths at 405/460nm, 485/535nm and 540/590nm for blue, green and red labels, respectively. This assay includes the blue fluorescence data.
Tox21 Assay Protocol Summary:
2,000 HEK293 cells in 5 uL of culture medium containing 10% dialyzed FBS per well were dispensed into black wall/clear bottom 1536-well plates using a Multidrop Combi Dispenser (Thermo Scientific). The assay plates were incubated for 4-5 hr at 37C to allow cell attachment to the well bottom, followed by the transfer of 23 nL compound or DMSO vehicle by a pintool work station (Kalypsys, San Diego, CA). After the assay plates were incubated overnight at 37C and 5% CO2, fluorescence intensities in the assay plates were measured by an Envision (PerkinElmer, Shelton, CT) plate reader using three labels for measuring blue, green and red fluorescence at […] 460, 535 and 590nm respectively.

Row | Structure (SMILES) | outcome
1 | CCC/C=C/C=O | inactive
2 | C/C=C/C(=O)N(CC)c1ccccc1C | inactive
3 | CC(=O)Oc1c(C)c(C)c2c(c1C)CC[C@@](C)(CCC[C@H](C)CCC[C@H](C)CCCC(C)C)O2 | inactive
4 | CCCCCC1C(=O)CCC1CC(=O)OC (stereo not given) | inactive
5 | CN(C)/N=N/c1nc[nH]c1C(N)=O | inactive
6 | CC/C(=C(/CC)c1ccc(O)cc1)c1ccc(O)cc1 | inactive
7 | NCCN | inactive
8 | CCCCCCOCCOCCO | inactive
9 | O=C(O)c1ccc(O)cc1 | inactive
10 | CC(C)(C)c1cccc(C(C)(C)C)c1O | inactive
11 | CCCN1C=CN(C)C1 | inactive
12 | NC[C@H](O)c1ccc(O)c(O)c1 | inactive
13 | ClC/C=C/CCl | inactive
14 | Nc1cc([N+](=O)[O-])ccc1C(=O)O | inactive
15 | COC(=O)c1ccc(C)cc1 | inactive
16 | Nc1cc(Cl)c(N)c(Cl)c1 | inactive
17 | C=CCCCCCCCCCC | inactive
18 | IC(I)I | inactive
19 | Nc1ccc(O)c(N)c1 | inactive
20 | CC(C)[C@@H]1CC[C@@H](C)CC1=O | inactive

Row | Structure (SMILES) | outcome
21 | Cc1ccc(N)c([N+](=O)[O-])c1 | inactive
22 | c1ccc2c(c1)ccc1cc3c(ccc4ccccc43)cc12 | inactive
23 | CCCCCCCC/C=C\CCCCCCCC(=O)O | inactive
24 | C[C@]12CC[C@@H]3c4ccc(O)cc4CC[C@H]3[C@@H]1CC[C@@H]2O | inactive
25 | CC(=O)O[C@]1(C(C)=O)CC[C@H]2[C@@H]3C=C(C)C4=CC(=O)CC[C@]4(C)[C@H]3CC[C@@]21C | inactive
26 | [Na+] | inactive
27 | CC(=O)[C@H]1CC[C@H]2[C@@H]3CC=C4C[C@@H](O)CC[C@]4(C)[C@H]3CC[C@]12C | inactive
28 | O=C(CCCN1CCC(O)(c2ccc(Cl)cc2)CC1)c1ccc(F)cc1 | inactive
29 | Cc1ccc([N+](=O)[O-])c(C)c1 | inactive
30 | CCCOCCO | inactive
31 | C=CCOC(=O)C(=C)C | inactive
32 | CCCCCC=O | inactive
33 | C1CN(SSN2CCOCC2)CCO1 | inactive
34 | C=CCNCC=C | inactive
35 | C[C@]12C=CC(=O)C=C1CC[C@H]1[C@@H]3C[C@@H](O)[C@](O)(C(=O)CO)[C@@]3(C)C[C@H](O)[C@@]12F | inactive
36 | CC1(C)C(C=C(Cl)Cl)C1C(=O)OCc1cccc(Oc2ccccc2)c1 (stereo not given) | inactive
37 | C=C[C@@]1(C)CC(=O)[C@]2(O)[C@@]3(C)[C@@H](O)CCC(C)(C)[C@@H]3[C@H](O)[C@H](OC(C)=O)[C@@]2(C)O1 | inactive
38 | COc1cc([C@H]2Oc3cc([C@H]4Oc5cc(O)cc(O)c5C(=O)[C@@H]4O)ccc3O[C@@H]2CO)ccc1O | inactive
39 | O=Cc1ccccc1C=O | inactive
40 | CCO[Si](CCCNC(N)=O)(OCC)OCC | inactive
